These entries were drawn from the full list.
aSyn 5UTR act – Activators via SNCA 5'UTR binding, MLPCN; alpha-synuclein 5'UTR reporter, activators screen; activity score, % (tested at 7.5 µM), hits read low; hit rate 7.1% among 300,000; in the data active means activity score below about -60%
Of the large screens only hits and unclear results are named; the others gave an inactive call.

CCN1CCc2c(sc(NC(=O)c3ccc4ccccc4c3)c2C(N)=O)C1	aSyn 5UTR act -194
O=C1NC(c2ccc(Br)cc2)=N/C1=C/c1ccco1	aSyn 5UTR act -148.6
CS(=O)(=O)Nc1ccc(C(=O)NCCC2=CCCCC2)cc1	aSyn 5UTR act -109
COc1ccccc1CNC(=O)CSc1ccsc1[N+](=O)[O-]	aSyn 5UTR act -113.8
c1ccc(SCc2nc3ccccc3[nH]2)nc1	aSyn 5UTR act -75
COc1ccc(-n2c(C)cc(C(=O)NC3CCCCC3)c2C)cc1	aSyn 5UTR act -156
COc1cc(/C=N/NC(=O)CC2(C)OCCCO2)ccc1OCc1ccccc1	aSyn 5UTR act -65.0
N#Cc1c(/N=C/c2cc3ccccc3s2)sc2c1CCC2	aSyn 5UTR act -150
COC(=O)C(=Cc1ccccc1[N+](=O)[O-])C(=O)OC	aSyn 5UTR act -240
CCN1CCN(Cc2ccc(NC(=O)c3ccc(C)c(NC(=O)c4ccno4)c3)cc2C(F)(F)F)CC1	none
COc1cc(CNc2ccc3[nH]c(=O)[nH]c3c2)ccc1OCc1cccc(C)c1	aSyn 5UTR act -84
COc1ccc2c(CC(=O)Nc3nccs3)coc2c1	aSyn 5UTR act -101
Cc1nc2c(cc(Oc3ccc(S(=O)(=O)N4CCOCC4)cn3)c3ccsc32)s1	aSyn 5UTR act -89
Cc1nc2ccccc2c(=O)n1/N=C/c1c(O)ccc2oc3c(c12)CCCC3	none
COc1ccc2nc(NC(=O)CSc3nnc(C)s3)sc2c1	aSyn 5UTR act -78
CCOc1ccc(-c2cc(CCCC(=O)NCCc3ccc(OC)c(OC)c3OC)no2)cc1	none
COc1ccc2nc(Nc3ccccc3OC)sc2c1	aSyn 5UTR act -153.9
CCOC(=O)N1CCN(C(=O)CCSc2ccccc2)CC1	aSyn 5UTR act -108
CC(C)Cn1c(/C=C/c2ccccc2)nc2ccccc21	aSyn 5UTR act -114.2
CSCC(=O)Nc1nc(-c2ccc3c(c2)OCCO3)cs1	aSyn 5UTR act -117
COc1ccccc1C(=O)NC(=Nc1nc2ccccc2o1)NC(=O)c1ccccc1OC	aSyn 5UTR act -92
O=C(NCCSC1CCCCC1)c1ccccc1	aSyn 5UTR act -67
CC1=NC(=O)C(N=Nc2ccccc2)N1c1ccccc1 (stereo not drawn)	aSyn 5UTR act -109
OC1CCCCC1Sc1nc2ccccc2s1 (stereo not drawn)	aSyn 5UTR act -88.0
Cc1ccnc(N(C(=O)Nc2ccccc2)C2=NCC(C)(C)S2)c1	aSyn 5UTR act -165
C=CCOc1ccc(/C(O)=C2/C(=O)C(=O)N(CCCn3ccnc3)C2c2cccs2)cc1 (stereo not drawn)	aSyn 5UTR act -82
Cc1cccc(NC(=O)c2ccc(C)c(S(=O)(=O)N3CCCCC3)c2)n1	aSyn 5UTR act -116.2
O=C(Nc1cccc(C(=O)O)c1)Nc1ccc2c(c1)OCO2	none
COc1nc(-c2ccccc2)cc(-c2ccc3c(c2)OCO3)c1C#N	none
Cc1ccnc(SCC(=O)c2ccc(Br)cc2)c1C#N	aSyn 5UTR act -198
S=C(Nc1ccccn1)Nc1ccccc1Cl	aSyn 5UTR act -83
Cc1cccc(Nc2ncnc3ccccc23)c1	aSyn 5UTR act -97.9
Cc1ccccc1NC(=O)C1Cc2ccccc2CN1C(=O)c1ccco1 (stereo not drawn)	aSyn 5UTR act -132
O=C(N/N=C/c1ccsc1)c1ccccn1	aSyn 5UTR act -92
O=C(Nc1nc2c(F)cc(F)cc2s1)c1ccc([N+](=O)[O-])o1	aSyn 5UTR act -69.3
Cc1cccc(-c2cc3nc(-c4ccccc4)cc(=O)n3[nH]2)c1	aSyn 5UTR act -103
COCCNC(=O)c1cc(-c2cccc(OC)c2)on1	aSyn 5UTR act -85
Cc1cccc(C)c1N1CCN(C(=O)Nc2ccc3c(c2)OCCO3)CC1	aSyn 5UTR act -74
Cc1ccc2c(c1C)NC(=O)CC(c1ccccc1O)=N2	aSyn 5UTR act -83.1
CCc1ccc2nc(N(CCN(C)C)C(=O)c3ccc4ncsc4c3)sc2c1	aSyn 5UTR act -113.7
O=C(Nc1ccc(N2CCCCC2)cc1)c1ccc2c(c1)OCCO2	aSyn 5UTR act -86.7
CC(=O)Nc1cc(C)c2nc(NC(C)=O)sc2c1	aSyn 5UTR act -89.5
COC(=O)CN1C(=O)S/C(=C/c2ccc(N3CCCCC3)o2)C1=O	aSyn 5UTR act -89
Cc1ccc(NC(=O)c2ccc3nc(N4CCOCC4)sc3c2)c(Cl)c1	aSyn 5UTR act -68
CCC(=O)Nc1ccc(NC(=S)NC(=O)/C=C/c2ccccc2)cc1	aSyn 5UTR act -62.3
Oc1ccc2ccccc2c1CNc1cnc2ccccc2c1	aSyn 5UTR act -97.2
Cn1ncc([N+](=O)[O-])c1C(=O)Nc1ccc(-c2nc3ccccc3[nH]2)cc1	aSyn 5UTR act -159
O=C(COC(=O)CC1CCCC1)Nc1cc2c(cc1Cl)C(=O)c1ccccc1C2=O	aSyn 5UTR act -169
CCCC(=O)Nc1ccc(C(=O)N/N=C/c2ccc([N+](=O)[O-])o2)cc1	none
O=C(CSc1cccc[n+]1[O-])c1cc(Cl)ccc1Cl	aSyn 5UTR act -87
CCN(CC)CCNc1nc2cc(OC)c(OC)cc2c2nc(-c3ccccc3)nn12	aSyn 5UTR act -73
S=c1nc(-c2ccc(Br)cc2)oc2c1CCCC2	aSyn 5UTR act -183.8
O=C(NC(=Nc1nc2ccccc2o1)NC(=O)c1ccccc1)c1ccccc1	aSyn 5UTR act -105
O=C(N[C@@H](Cc1c[nH]c2ccccc12)C(=O)NC1CC1)c1ccccc1Cl	aSyn 5UTR act -159.9
Cc1ccc(NC(=O)CCc2c(C)nn(-c3ccc(N4CCOCC4)nn3)c2C)cc1F	aSyn 5UTR act -86
N/C(=N\OC(=O)c1ccc([N+](=O)[O-])cc1Cl)c1ccccn1	none
CCOc1ccc(NC(=O)NC(=O)N(C)S(=O)(=O)c2ccc(C)cc2)cc1	aSyn 5UTR act -81.6
Cc1nnc(SCC(=O)Nc2nsc(-c3ccc(C(C)(C)C)cc3)n2)s1	aSyn 5UTR act -69.6
COc1cc(/C=C/C(=O)NC(C)(C)C)ccc1OCc1ccccc1	none
Cc1cc(C)n(-c2ccc(C(=O)NC3=NCCS3)cc2)n1	aSyn 5UTR act -110
CCOC(=O)C1(Cc2ccccc2C)CCCN(C(=O)c2sccc2C)C1 (stereo not drawn)	aSyn 5UTR act -69.9
O=C(/C=C/c1c(F)cccc1Cl)Nc1ccncc1	aSyn 5UTR act -328
CCOC(=O)c1cc(-c2ccc(OC)cc2)n[nH]1	aSyn 5UTR act -72.8
O=C(Nc1ccc(N2CCOCC2)nc1)c1ccccc1Cl	aSyn 5UTR act -102
O=C1c2ccccc2CN1CCSC(=S)N1CCOCC1	aSyn 5UTR act -105
c1cncc(-c2nc3c(ccc4ccccc43)[nH]2)c1	aSyn 5UTR act -193
Cc1ccc(/C=C/C(=O)c2ccc(C)cc2)cc1	aSyn 5UTR act -150
Cc1ccc(-c2nc(N/N=C/c3cccc([N+](=O)[O-])c3)c3ccccc3n2)cc1	aSyn 5UTR act -153
N/C(=N\OC(=O)CSc1ccccc1)c1ccccn1	aSyn 5UTR act -88
CCN(CC)c1ccc(NC(=O)c2cnn(CC)c2)cc1	aSyn 5UTR act -95
Cc1cc(OCc2cc(C(=O)NC(C)c3c(C)nn(C)c3C)no2)cc(C)c1Cl (stereo not drawn)	aSyn 5UTR act -114
O=C(Cc1nc(=O)c2ccccc2s1)Nc1ccccc1	aSyn 5UTR act -105.1
O=C(Nc1nc2cc3c(cc2s1)OCCO3)c1ccco1	none
COc1ccc2c(c1)C1=NN(/C(C)=C\C(C)=O)C(c3ccccc3)C1CC2 (stereo not drawn)	aSyn 5UTR act -141
N#C/C(=C\c1ccc(O)cc1)c1nc2ccccc2o1	aSyn 5UTR act -119.6
COc1cc(/C=N/NC(=O)c2ccoc2C)cc(OC)c1OC	aSyn 5UTR act -81
O=C(Nc1ccc(Cl)c(Cl)c1)Nc1nccs1	aSyn 5UTR act -63.8
COc1ccc(/C=C/c2cc(C(=O)O)c3ccccc3n2)cc1	none
CCCCOC(=O)Nc1ccc(C(C)C)cc1	aSyn 5UTR act -276
O=c1cnnc(N/N=C/c2ccccn2)[nH]1	none
COc1ccccc1NC(=S)Nc1ccc2cn[nH]c2c1	aSyn 5UTR act -101
